Composite z-score, composite Z-score and z-score data for 5 compounds are collected here from PubChem BioAssay.

One experiment addresses Albumin (Bos taurus) (UniProt P02769). As to the kind of experiment: compounds binding labelled BSA control protein – biochemical, small-molecule microarray, Alexa647 label, 635/667 nm fluorescence, artefact control for SMM control protein annotation, profiling panel (AID 1118).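 Note: score merges 667 nm emission intensity and signal-to-noise per printed compound spot.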 To be noted: BSA-A647 binding, fluorescence 635 nm, higher = more signal.
The nature of experiment [1]: probe aXIP binding to arrayed compounds – biochemical, NeuroSMM set, 635/667 nm fluorescence, primary screen (AID 1119).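 Note: probe is the protein aXip251-270 applied at 1 µg/mL to compound-printed slides; binding of probe to printed compounds measured as 667 nm fluorescence plus signal to noise.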 To be noted: small-molecule microarray, higher = more signal, called active from +8 up or from −8 down.
Experiment [2] is described as follows: probe aNOTCH3 binding on compound microarray – biochemical, small-molecule microarray, 635/667 nm fluorescence, primary screen (AID 1120).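 Note: probe is a biotin-tagged antibody raised against NOTCH3 rather than NOTCH3 protein; score merges spot fluorescence near 667 nm with spot signal to noise.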 The following applies: higher = more signal.
Experiment [3] can be described thus: probe aNOTCH2 binding on compound microarray – biochemical, small-molecule microarray, 635/667 nm fluorescence, primary screen (AID 1121).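 Note: score merges feature fluorescence read at 667 nm with its signal to noise.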 To be noted: higher = more signal.
For experiment [4], the target named is Carbonic anhydrase 2 (Homo sapiens) (UniProt P00918). As to the kind of experiment: compounds binding carbonic anhydrase 2 – biochemical, small-molecule microarray, Alexa647-labelled CAII, profiling panel (AID 1122). To be noted: CAII-A647 binding fluorescence, higher = more signal.
Experiment [5] is described as follows: COS7 lysate on small-molecule microarray, probe aHis, 635 nm (AID 1123).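 Note: z-score combines 667nm fluorescence intensity with signal-to-noise per printed compound spot.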 To be noted: COS7 cell lysate, fluorescence, higher = more signal.
Experiment [6] can be described thus: probe aLAP1 signal on lysate-treated microarray – cell lysate, small-molecule microarray, COS7 lysate, primary screen (AID 1124).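 Note: lysate comes from COS7 cells expressing LAP1 and is applied at 0.3 µg/mL; score merges spot fluorescence near 667 nm with signal-to-noise over triplicate slides.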 The following applies: probe aLAP1, fluorescence, higher = more signal.
For another experiment, the system named is Sam68 (KHDRBS1). Kind of experiment: compounds binding KHDRBS1 protein – biochemical, small-molecule microarray, 635 nm fluorescence, primary screen (AID 1125).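 Note: score merges 667 nm channel intensity with signal to noise over triplicate slides.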 The following applies: higher = more signal.
Experiment [7] concerns Chordin-like protein 2 (CHRDL2). Kind of experiment: compounds binding chordin-like 2 – biochemical, small-molecule microarray, 635 nm fluorescence, primary screen (AID 1126).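 Note: printed compound slides probed with Chrdl2 protein at 4 µg/mL for 1 h at 4 C; score merges 667 nm emission intensity with signal to noise over three replicate slides.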 To be noted: fluorescence 635 nm, higher = more signal.
The target of experiment [8] is Concanavalin-A (Canavalia ensiformis) (UniProt P02866). Kind of experiment: compounds binding concanavalin A lectin – biochemical, small-molecule microarray, Alexa647 label, 635 nm, artefact control for SMM control protein annotation, primary screen (AID 1127).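 Note: z combines 667 nm emission intensity with signal-to-noise across three replicate slides.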 To be noted: ConA-A647 binding fluorescence, higher = more signal.
Concanavalin-A (Canavalia ensiformis), sequence (P02866 whole entry, looked up): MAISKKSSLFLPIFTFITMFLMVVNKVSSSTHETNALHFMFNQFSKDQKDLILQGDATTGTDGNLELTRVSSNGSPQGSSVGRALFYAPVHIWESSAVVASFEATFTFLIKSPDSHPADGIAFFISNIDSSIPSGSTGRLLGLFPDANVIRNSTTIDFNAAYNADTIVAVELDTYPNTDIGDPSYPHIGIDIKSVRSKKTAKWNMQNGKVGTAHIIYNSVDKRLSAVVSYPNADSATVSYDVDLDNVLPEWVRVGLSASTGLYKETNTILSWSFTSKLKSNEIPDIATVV
Experiment [9] in a line: compounds binding Alexa647 anti-His antibody – biochemical, small-molecule microarray, 635 nm fluorescence, artefact control for SMM control protein annotation, primary screen (AID 1128).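 Note: score merges feature fluorescence with signal-to-noise for each printed compound spot.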 To be noted: higher = more signal.
Experiment [10] has as its system Human papillomavirus type 1a E7 protein (residues 1-88). As to the kind of experiment: HPV1a E7 small-molecule binders, primary screen, biochemical, small-molecule microarray, residues 1-88, 635 nm (AID 1129). To be noted: small-molecule microarray binding, fluorescence 635 nm; higher = more signal.
In experiment [11] the target is Focal adhesion kinase 1 (Homo sapiens) (UniProt Q05397). As to the kind of experiment: PTK2 protein binding on printed compound slides – biochemical, small-molecule microarray, 635/667 nm fluorescence, BSA, DTT, primary screen (AID 1130).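 Note: composite of spot emission at 667 nm and signal to noise over triplicate slides.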 The following applies: 635 nm fluorescence, higher = more signal.
Focal adhesion kinase 1 (Homo sapiens), sequence (Q05397 whole entry, looked up): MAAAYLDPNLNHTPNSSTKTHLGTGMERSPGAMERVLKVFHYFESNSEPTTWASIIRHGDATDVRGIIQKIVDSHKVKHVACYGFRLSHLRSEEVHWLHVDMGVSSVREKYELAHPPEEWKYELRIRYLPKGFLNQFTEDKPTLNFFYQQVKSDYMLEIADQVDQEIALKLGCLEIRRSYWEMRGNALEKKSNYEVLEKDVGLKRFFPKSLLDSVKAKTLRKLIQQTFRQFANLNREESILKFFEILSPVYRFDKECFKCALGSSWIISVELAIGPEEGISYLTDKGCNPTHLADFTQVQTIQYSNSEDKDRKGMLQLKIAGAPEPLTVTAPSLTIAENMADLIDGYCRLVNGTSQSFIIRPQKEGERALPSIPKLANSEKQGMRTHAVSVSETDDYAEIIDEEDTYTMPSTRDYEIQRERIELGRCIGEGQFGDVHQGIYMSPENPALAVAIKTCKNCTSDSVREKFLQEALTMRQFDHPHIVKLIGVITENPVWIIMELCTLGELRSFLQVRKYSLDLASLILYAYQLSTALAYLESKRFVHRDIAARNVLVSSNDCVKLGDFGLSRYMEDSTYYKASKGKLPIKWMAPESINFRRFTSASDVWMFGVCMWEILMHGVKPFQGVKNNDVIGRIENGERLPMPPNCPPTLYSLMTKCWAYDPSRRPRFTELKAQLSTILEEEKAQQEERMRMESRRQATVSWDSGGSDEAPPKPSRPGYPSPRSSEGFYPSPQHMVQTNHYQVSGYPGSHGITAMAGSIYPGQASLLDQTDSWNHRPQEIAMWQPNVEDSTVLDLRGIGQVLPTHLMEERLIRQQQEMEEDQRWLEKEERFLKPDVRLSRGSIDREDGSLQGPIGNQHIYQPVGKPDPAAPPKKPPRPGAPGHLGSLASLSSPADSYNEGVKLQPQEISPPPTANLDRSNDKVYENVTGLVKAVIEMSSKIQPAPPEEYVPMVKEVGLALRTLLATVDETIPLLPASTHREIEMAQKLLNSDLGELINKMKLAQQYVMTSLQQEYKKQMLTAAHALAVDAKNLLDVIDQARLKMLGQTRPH
Experiment [12] concerns Fibrinogen (Alexa647-labelled). Kind of experiment: Alexa647-fibrinogen binding to printed small molecules – biochemical, small-molecule microarray, 635/667 nm fluorescence, artefact control for SMM control-protein annotation, profiling panel (AID 1131).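 Note: z-score merges 667 nm fluorescence with per-spot signal-to-noise over triplicate slides.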 To be noted: fibrinogen-A647 binding fluorescence, higher = more signal.
The target in experiment [13] is Follistatin (Homo sapiens) (UniProt P19883). As to the kind of experiment: FST protein binding to printed compounds – biochemical, small-molecule microarray, 635/667 nm fluorescence, primary screen (AID 1132). To be noted: 635 nm fluorescence, higher = more signal.
Follistatin (Homo sapiens), sequence (P19883 whole entry, looked up): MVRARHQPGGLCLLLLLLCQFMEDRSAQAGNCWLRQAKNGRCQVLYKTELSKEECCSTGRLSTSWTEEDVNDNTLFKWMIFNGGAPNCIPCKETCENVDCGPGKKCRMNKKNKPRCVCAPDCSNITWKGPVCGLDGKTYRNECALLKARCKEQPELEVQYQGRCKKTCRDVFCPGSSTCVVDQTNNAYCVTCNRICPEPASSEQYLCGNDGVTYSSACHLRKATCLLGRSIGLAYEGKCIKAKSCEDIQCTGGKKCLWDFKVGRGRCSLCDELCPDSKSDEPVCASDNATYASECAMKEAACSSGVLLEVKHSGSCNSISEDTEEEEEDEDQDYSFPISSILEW
The target in experiment [14] is Fibroblast growth factor 2 (Homo sapiens) (UniProt P09038). Kind of experiment: basic fibroblast growth factor binding to printed compounds – biochemical, small-molecule microarray, 635/667 nm fluorescence, primary screen (AID 1133). To be noted: FGF2, fluorescence 635/667, higher = more signal.
Fibroblast growth factor 2 (Homo sapiens), sequence (P09038 whole entry, looked up): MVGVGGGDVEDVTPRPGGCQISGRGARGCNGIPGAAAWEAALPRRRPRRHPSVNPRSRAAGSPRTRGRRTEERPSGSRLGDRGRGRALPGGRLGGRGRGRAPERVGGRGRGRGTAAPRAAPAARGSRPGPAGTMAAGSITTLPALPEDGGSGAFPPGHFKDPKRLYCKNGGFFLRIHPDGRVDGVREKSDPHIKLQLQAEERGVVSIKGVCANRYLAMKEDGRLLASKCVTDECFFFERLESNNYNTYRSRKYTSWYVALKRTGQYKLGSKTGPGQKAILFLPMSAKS
The nature of experiment [15]: JC-1 mitochondrial potential readout, lung cancer cells – cell-based, A549, JC-1 fluorescence, basal, 24 h, 100 nL, profiling panel (AID 1138).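 Note: A549 lung adenocarcinoma cells under basal conditions with no added stimulus; test concentration not given here.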 To be noted: higher = more signal.
The test system of the next experiment is Lefty1. Kind of experiment: Lefty1 protein binding to printed compounds – biochemical, small-molecule microarray, 635/667 nm fluorescence, primary screen (AID 1139). The following applies: fluorescence 635/667, higher = more signal.
In experiment [16] the test system is wheat germ agglutinin (Triticum aestivum), Alexa647-labelled. Kind of experiment: Alexa647-WGA lectin binding to printed small molecules – biochemical, small-molecule microarray, 635/667 nm fluorescence, artefact control for SMM control-protein annotation, profiling panel (AID 1140).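 Note: score merges 667 nm feature emission with signal to noise over triplicate slides.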 To be noted: WGA-A647 binding, 635 nm fluorescence, higher = more signal.
Experiment [17] concerns the target Luciferin 4-monooxygenase (Photinus pyralis) (UniProt P08659). As to the kind of experiment: inhibition of purified Photinus pyralis luciferase – biochemical, luminescence, purified enzyme, 2006 set, primary screen (AID 1141).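 Note: cell-free assay with purified firefly luciferase at 100 ng per well in PBS; test concentration not given here.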 The following applies: purified firefly luciferase, SteadyGlo luminescence, 30 min; higher = more signal, called active from +8 up or from −8 down.

Activity calls are given as the source filed them.

Albumin (Bos taurus), sequence (P02769 whole entry, looked up): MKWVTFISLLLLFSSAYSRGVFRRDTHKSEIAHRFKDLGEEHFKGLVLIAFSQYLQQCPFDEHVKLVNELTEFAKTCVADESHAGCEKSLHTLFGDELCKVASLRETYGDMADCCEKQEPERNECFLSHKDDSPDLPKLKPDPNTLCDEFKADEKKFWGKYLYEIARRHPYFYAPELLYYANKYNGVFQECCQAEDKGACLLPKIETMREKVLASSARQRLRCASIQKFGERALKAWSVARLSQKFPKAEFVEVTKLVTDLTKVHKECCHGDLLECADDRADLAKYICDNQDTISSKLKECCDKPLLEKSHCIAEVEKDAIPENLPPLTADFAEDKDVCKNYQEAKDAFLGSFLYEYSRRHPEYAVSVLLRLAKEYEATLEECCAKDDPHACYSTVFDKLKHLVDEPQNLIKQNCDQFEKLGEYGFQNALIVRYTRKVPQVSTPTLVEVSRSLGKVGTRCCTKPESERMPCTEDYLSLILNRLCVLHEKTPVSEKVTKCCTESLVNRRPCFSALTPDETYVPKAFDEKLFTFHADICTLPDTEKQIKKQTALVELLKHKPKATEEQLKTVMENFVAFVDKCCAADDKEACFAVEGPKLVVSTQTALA
Luciferin 4-monooxygenase (Photinus pyralis), sequence (P08659 whole entry, looked up): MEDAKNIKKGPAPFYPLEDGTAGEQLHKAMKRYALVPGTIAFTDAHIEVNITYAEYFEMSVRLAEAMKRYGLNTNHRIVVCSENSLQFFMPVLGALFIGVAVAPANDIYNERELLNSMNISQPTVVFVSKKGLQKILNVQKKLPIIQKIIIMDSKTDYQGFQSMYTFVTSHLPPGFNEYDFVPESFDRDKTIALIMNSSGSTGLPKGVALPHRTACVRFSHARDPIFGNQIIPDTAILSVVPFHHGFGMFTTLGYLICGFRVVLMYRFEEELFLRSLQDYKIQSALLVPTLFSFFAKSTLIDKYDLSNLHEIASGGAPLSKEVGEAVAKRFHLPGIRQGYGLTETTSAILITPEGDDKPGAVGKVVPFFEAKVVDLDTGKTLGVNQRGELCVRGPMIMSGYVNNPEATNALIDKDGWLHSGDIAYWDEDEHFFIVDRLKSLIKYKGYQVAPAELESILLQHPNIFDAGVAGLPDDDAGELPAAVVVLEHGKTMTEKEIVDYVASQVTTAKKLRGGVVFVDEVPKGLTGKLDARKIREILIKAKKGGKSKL

Regarding `C[C@@H]1NC(=O)CC=C[C@@H](C)[C@@H]2C=C[C@H](O)[C@@H](COC(=O)[C@H](C)NC(=O)CC=C[C@@H](C)[C@@H]3C=C[C@H](O)[C@@H](COC1=O)O3)O2`, the composite z-score is -0.942 in the experiment with Albumin (Bos taurus); -0.0328 in experiment [2]; -0.179 in experiment [3]; -0.0551 in [4]; -0.384 in [5]; -0.0401 in experiment [6]. For the same compound, the composite z-score in the experiment on Sam68 (KHDRBS1) is -0.116; in [7], 0.786; in experiment [8] it was -1.2; in experiment [9] it was -0.689; in experiment [10], -0.453; in [11], 0.365. Besides, the composite z-score in [12] was -0.917; in [13], 1.29; in [14], 0.859; in the experiment with Lefty1, 1.41; in experiment [16] it was -0.833. For the same compound, the composite Z-score in [1] was -0.0764 (inactive). The figures for the z-score in [15] and in experiment [17] were -0.0173 and -0.595 (inactive), respectively.

Regarding `COC(=O)[C@@]1(Cc2ccccc2)[C@H]2c3cc(C(=O)N4CCCC4)n(CCN4CNCC4=O)c3C[C@H]2CN1C(=O)c1ccccc1`, the composite z-score with Albumin (Bos taurus) is 0.963; in [2], 0.119; in [3] it was -0.173; in experiment [4] it was 0.924; in [5], 3.04; in [6] it was 0.808. In addition, the composite z-score in the experiment on Sam68 (KHDRBS1) is 0.28; in [7], -0.634; in experiment [8] it was 1.2; in [9] it was 0.361; in experiment [10], 1.21; in [11] it was 1.72. Further, the composite z-score is 0.728 in experiment [12]; 0.257 in [13]; -0.709 in [14]; -0.0783 in the experiment on Lefty1; 0.342 in experiment [16]. The composite Z-score in experiment [1] was 0.0178 (inactive). The z-score in experiment [15] was 0.791; in experiment [17], 2.42 (inactive).

Regarding `COC(=O)Cn1c(C(=O)N2CCCC2)cc2c1C[C@H]1CN(C(=O)c3ccccc3)[C@@](Cc3ccc(OC)cc3)(C(=O)OC)[C@@H]21`, the composite z-score in the experiment with Albumin (Bos taurus) is 0.92; in experiment [2] it was 0.707; in [3], 0.375; in experiment [4], 0.587; in [5] it was 2.68; in experiment [6] it was -0.268. Also, the composite z-score with Sam68 (KHDRBS1) was determined as 0.931; in experiment [7], 0.207; in [8], 0.73; in experiment [9], 1.9; in experiment [10] it was 1.24; in experiment [11], 1.67. Moreover, the composite z-score is 0.972 in experiment [12]; 0.43 in [13]; -0.612 in experiment [14]; -0.544 with Lefty1; 1.18 in experiment [16]. Moreover, in experiment [1], the composite Z-score is 1.09 (inactive). Also, the z-score in experiment [15] was 1.31; in [17], 1.78 (inactive).

For the compound `Cc1cc(C)c(C(O)C2C=CC3C(=O)N(C)C(=O)C3N2N2CCCCC2)c(C)c1` (stereo not given), the composite z-score with Albumin (Bos taurus) is 0.477; in experiment [2], 0.364; in experiment [3], 0.192; in [4], 0.74; in [5] it was 1.81; in [6], 0.83. Moreover, the composite z-score with Sam68 (KHDRBS1) was 1.29; in experiment [7], 0.245; in experiment [8] it was 1.15; in [9], 2.16; in experiment [10], 1.18; in experiment [11], -0.193. For the same compound, the composite z-score in experiment [12] is 0.985; in experiment [13], 1.28; in experiment [14], 0.994; with Lefty1 it was -0.0675; in experiment [16], 0.799. The composite Z-score in experiment [1] was 1.16 (inactive). The z-score in experiment [15] is 0.85; in [17], 0.915 (inactive).

Take `CCOC(=O)C[C@H]1[C@H](OC(=O)c2cc3ccccc3oc2=O)[C@@H](NC(=O)c2ccc3ccccc3c2)c2cc(OCCCO)ccc2N1C(=O)c1ccc2ccccc2n1`: the composite z-score is 0.668 with Albumin (Bos taurus); 0.0842 in experiment [2]; -0.122 in experiment [3]; 0.426 in experiment [4]; 0.193 in experiment [5]; 0.155 in experiment [6]. Further, the composite z-score with Sam68 (KHDRBS1) was 0.325; in [7], 0.731; in [8], 0.536; in [9], 0.322; in experiment [10], 1.04; in experiment [11], 0.0147. The composite z-score is 0.973 in experiment [12]; 0.986 in experiment [13]; 0.927 in experiment [14]; 0.488 in the experiment on Lefty1; 1.05 in [16]. Further, the composite Z-score in experiment [1] is 0.575 (inactive). In addition, the z-score in experiment [15] was 1.33; in [17] it was -0.233 (inactive).
